Reference: ChEMBL document CHEMBL1157539, “Thousands of chemical starting points for antimalarial lead identification” (Nature, 2010)

Experiments:
Assay type in all cases: functional
Plasmodium falciparum [1] = experiment: GSK_TCMDC: Inhibition of Plasmodium falciparum 3D7 in whole red blood cells, using parasite LDH activity as an index of growth. Test compounds present at 2uM
Plasmodium falciparum [2] = experiment: GSK_TCMDC: Inhibition of Plasmodium falciparum Dd2 in whole red blood cells, using parasite LDH activity as an index of growth. Test compounds present at 2uM
HepG2 = experiment: GSK_TCMDC: Percent inhibition of human HepG2 cell line. Test compounds present at 10uM.

SMILES	Inhibition (Plasmodium falciparum [1]) [%]	Inhibition (Plasmodium falciparum [2]) [%]	Inhibition (HepG2) [%]
CC(C)(C)c1ccc(/C=C/C(=O)NCCCCCN2CCC(c3c[nH]c4ccccc34)CC2)cc1	91	12	70
CCOc1cc(C)ccc1N(C1CCN(CCCCNC(=O)c2ccc(-c3ccc(C(F)(F)F)cc3)cc2)CC1)S(=O)(=O)c1ccccc1	88	85	14
CN1CCC(N2CCN(Cc3cccc(-c4ccc(-c5nc6cc(C(F)(F)F)ccc6[nH]5)cc4)c3)CC2)CC1.O=C(O)C(F)(F)F	100	91	100
COc1cccc(C(=O)N2CCOC(CCN3CCC(c4ccccc4)CC3)(c3ccc(Cl)c(Cl)c3)C2)c1 (configuration not stated)	87	63	38
Cc1sc(N2CCCCC2)nc1C(=O)Nc1ccc(F)cc1C(F)(F)F.O=C(O)C(F)(F)F	86	35	0
O=C(O)C(F)(F)F.O=S(=O)(NCCN1CCCC1)c1cccc(-c2ccc(CNCc3ccc(F)cc3)cc2)c1	100	41	38
CC(C)(C)c1ccc(CNC(=O)c2cc(CNC3CCNC3)ccc2O)cc1 (configuration not stated)	94	1	0
CC(C)c1ccc(OCC(O)CN(C)C(C)C(O)c2ccccc2)c(Br)c1.Cl (configuration not stated)	95	97	36
Cc1cc(I)ccc1Nc1nc2nonc2nc1Nc1ccc(I)cc1C	100	96	78
NC12CC3CC(CC(C3)C1)C2 [AMANTADINE]	98	0	31
CC(=O)c1sc(NC(=O)Nc2ccc(C)cc2C)nc1C	96	68	5
CC(C)(C)c1ccc(NC(=O)c2ccc(CN3CCCN(CC4CCCCC4)CC3)cc2)cc1.O=C(O)C(F)(F)F	99	64	54
N=C(N)NN=Cc1ccccc1OCc1ccccc1Cl	100	30	14
O=C(CSc1cccc[n+]1[O-])c1ccc(Cc2ncc(C(F)(F)F)cc2Cl)s1	99	0	13
CC(C)N1CCN(C(CN2CCN(CCCOc3cccc(-c4ccccc4)c3)CC2)c2ccc(F)cc2)CC1.Cl (configuration not stated)	100	99	100
CCCCc1cc(=O)oc2cc(C)cc(OCc3ccccc3F)c12	92	78	8
CS(=O)(=O)O.FC(F)(F)COc1ccc2ccccc2c1CNCCCCCCNCc1c(OCC(F)(F)F)ccc2ccccc12	100	95	99
COc1ccc2c(N/N=C/c3cccc([N+](=O)[O-])c3)cc(C)nc2c1	100	97	18
COc1ccc(NC(=O)/C=C/c2ccccc2Cl)cc1OCCN1CCC(N2CCCCC2)CC1	100	49	3
COc1cc2nc(N[C@@H](CO)c3ccccc3)nc(NCc3ccccc3)c2cc1OC	100	71	6
CN1CCN(c2cc(-c3cccc(C(F)(F)F)c3)nc(-c3ccncc3)n2)CC1	100	98	38
O=c1ccc(CNc2nc(NCCc3ccccc3)nc3ccc(Cl)cc23)c[nH]1	99	16	9
Fc1cccc(Nc2nc(NCCc3ccc(Cl)cc3)nc(Nc3cccc(F)c3)n2)c1	93	30	0
CN(C)CC(O)C(c1ccccc1)c1ccc(Cl)cc1.O=C(O)CCC(=O)O (configuration not stated)	99	4	4
CC(C)CNCc1ccc(-c2cccc(-c3nc4ccccc4[nH]3)c2)cc1.O=C(O)C(F)(F)F	99	98	53
Cc1cc(NC(=O)NCCN2CCC(NC(=O)c3cccc(Br)c3)C2)c2ccccc2n1.O=C(O)C(F)(F)F (configuration not stated)	100	60	0
Cc1[nH]c(C)c(-c2ccc(-c3ccc(OC(F)(F)F)cc3)nc2)c(=O)c1Cl	95	95	11
O=C(Nc1nc2cc(S(=O)(=O)NCCc3ccc(F)cc3)ccc2n1CCCn1ccnc1)c1ccc(Cl)cc1.O=C(O)C(F)(F)F	100	55	18
O=C(Nc1ccc(F)c(F)c1)c1ccc(CN2CCCN(Cc3cccc(F)c3)CC2)cc1.O=C(O)C(F)(F)F	83	12	51
